A selection: hits, their analogues and other compounds. The true share with any hit is near 1.6%.
MLLE-PAM2 inh: inhibitors of microRNA-mediated deadenylation, human PABP1 MLLE binding; inhibition, % at 20 µM; GST-MLLE / FITC-PAM2 fluorescence polarization; P11940; actives 0.36% (n = 360,000); AID 588489; in the data active = inhibition above about 35%, passing the limit was not always enough;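 note: plate controls were DMSO wells with GST-MLLE for no effect and wells lacking GST-MLLE protein for full effect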
PABP polyA inh: PABP-poly(A) binding inhibition; P11940; PABP-poly(A) RNA binding, fluorescence polarization; calls only at 35 µM; actives 1% (n = 290,000);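 note: calls also rest on retests at 20 µM and on dose response follow-up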
PERK inh: human PERK inhibition, primary cell-based screen; Q9NZJ5; CHO PERK-DD fusion, SEAP luminescence translation reporter; inhibition, % at 5.6 µM; actives 0.17% (n = 220,000);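 active = inhibition above the mean inhibition of all tested compounds plus 3 SD, set separately per screening campaign, cut at about 2.9% in these data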;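 note: PERK kinase domain activated by AP20187 dimerizer at 100 nM; 0% = DMSO with dimerizer and 100% = rapamycin at 8.4 µM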
eIF4E-4G inh: inhibitors of eIF4E and eIF4G interaction in translation initiation; inhibition, % at 21.7 µM; TR-FRET eIF4E-eIF4GI(517-606) binding, 2 h; AID 782; actives 0.37% (n = 220,000); P63073+Q04637;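 active = inhibition above about 30%, limit read from the data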;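 note: 0% = full FRET control wells and 100% = background wells lacking eIF4GI fragment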
eIF4H inh: inhibitors of RNA binding by human eIF4H; eIF4H fluorescence polarization binding assay; inhibition, % at 35 µM; actives 0.94% (n = 290,000); AID 2012;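 note: calls also rest on retests at 20 µM and on dose response follow-up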
Active calls of the source: *; i = inactive; ? = inconclusive; . = not tested or not shown; + = active, no number; [ ] = another dose, or the depositor's remark. Unless noted, the rule behind the calls is not given here.

SMILES	MLLE-PAM2 inh	PABP polyA inh	PERK inh	eIF4E-4G inh	eIF4H inh
CCC(=O)Nc1ccc(SC#N)cc1C	59*	i	2	1	-6
Cc1ccc(OC(=O)COc2ccccc2C)c(-n2nc3ccccc3n2)c1	53*	i	0	-5	7
O=S(=O)(c1ccc(Br)cc1F)N1CCC(O)CC1	2	.	.	.	.
Cc1ccc(-n2c(C)cc(/C=N/Nc3ccc([N+](=O)[O-])cn3)c2C)cc1	-139	i	-1	35*[fluorescence artefact?]	-8
Cc1cc(C(C)C)n2c(nc3ccccc32)c1C#N	.	i	1	0	-1
N#Cc1c(N)n(-c2ccc(N)cc2)c2nc3ccccc3nc12	11	i	0	2	-1
CC(C)Cn1nc(C(=O)Nc2cccc(C(=O)NC3CC3)c2)c2ccccc2c1=O	12	.	.	.	.
Cc1ccc(CNC(=O)/C=C/c2c(Cl)cccc2Cl)cc1	1	i	1	5	-4
COCc1cc(=O)[nH]c(=S)[nH]1	40*	i	2	-5	1
Cn1nnnc1SCCNCc1cccnc1	7	i	3.2*	3	-2
CC(C)=CCc1cc(-c2oc3cc(O)cc(O)c3c(=O)c2O)ccc1O	-2	.	.	.	.
C[C@@H]1CN([C@@H](C)CO)C(=O)CCCn2nncc2CO[C@H]1CN(C)S(=O)(=O)c1cccs1	-10	.	.	.	.
O=C(O)CC1Sc2ccccc2NC1=O (centres undefined)	17	i	1	4	2
CCCCCC(=O)N1C[C@@H](O)[C@H](n2cc(-c3ccc(F)cc3)nn2)C[C@@H]1c1ccccc1	10	.	.	.	.
Cc1nc([N+](=O)[O-])c(C(=O)OCc2ccccc2C#N)n1C	-6	+	-1	1	+
COCCCN(C(=O)c1cc(-c2ccco2)nc2ccccc12)c1c(N)n(Cc2ccccc2)c(=O)[nH]c1=O	7	.	.	.	.
CCC[n+]1c2ccccc2cc2ccccc21	-79	+	.	.	0
O=C(N/C(=C\c1ccco1)C(=O)N1CCCC1CO)c1ccccc1 (centres undefined)	34*	i	.	.	18
Cc1ccc(NS(=O)(=O)c2ccc3c(c2)NC(=O)CCS3)c(C)c1	0	i	.	.	4
CCOC(=O)c1c(NC(=O)CSc2nnnn2-c2ccc(OC)cc2)sc(C)c1C	43*	i	1	30*	1
COc1ccc(Nc2nc(N3CCN(S(=O)(=O)N(C)C)CC3)nc3ccccc23)cc1	-3	i	.	.	-8
CCC(CC)C(=O)Nc1cc([N+](=O)[O-])ccc1Cl	2	+	0	3	-3
Cc1cc(F)ccc1S(=O)(=O)N1CCC2(CC1)OCCN2S(=O)(=O)c1cccs1	8	.	.	.	.
N#Cc1c(Cl)cccc1Oc1ccc(S(=O)(=O)Nc2ccccc2)cc1	2	i	-1	6	-7
CCn1c(C)nc2cc(C(N)=O)ccc21	-3	+	0	-10	99*
SMILES	MLLE-PAM2 inh	PABP polyA inh	PERK inh	eIF4E-4G inh	eIF4H inh
O=C(O)C1CSC(c2ccncc2)N1 (centres undefined)	38*	i	1	2	0
COc1ccc(S(=O)(=O)N2CCCOC2CNC(=O)C(=O)NCc2ccccc2C)cc1 (centres undefined)	1	.	.	.	.
COc1cccc2cc(-c3ccnc(=S)[nH]3)oc12	.	i	3	-4	-1
CCOc1ccc2[nH]c(=O)c(CN(CCN3CCCC3)C(=S)Nc3ccccc3OCC)cc2c1	-37	i	0	3	3
O=C(COc1ccccc1)Nc1nnc(S(=O)(=O)N2CCCCC2)s1	-16	i	.	.	-7
O=c1cc(-c2ccccc2)[nH]c2[nH]n(-c3ccccc3)c(=O)c12	11	i	1	-1	-3
COc1ccccc1NC(=O)CCN1CC(C)OC(C)C1 (centres undefined)	2	+	-1	0	93
Fc1ccc(-c2ccnc(=S)[nH]2)cc1	39*	i	0	2	-5
C/C=C(\C)C(=O)NCCN1C2=NC[C@@H](Cc3ccccc3)N2C[C@@H]1Cc1ccc(OC)cc1	17	.	.	.	.
CCN(CC1CCCO1)C(=O)c1cc(COc2ccccc2SC)on1 (centres undefined)	3	i	.	.	2
CS(=O)(=O)NCCSc1cc(C(F)(F)F)nc2ccccc12	0	+	0	2	64*
COCC(=O)Oc1c(Sc2ccccc2[N+](=O)[O-])c(C)nn1C(C)(C)C	19	i	0	41*	-4
CC1(C(=O)NS(=O)(=O)c2ccc(F)cc2F)CCN1C(=O)CC1CCCCC1 (centres undefined)	-4	.	.	.	.
COc1cccc(OCC(=O)NNC(=O)C(=O)Nc2cccc(C)c2)c1	2	i	.	.	-7
COc1ccc2cc3c(N)nn(C(=O)c4cccc(F)c4)c3nc2c1	-26	i	0	75*	-19
CC(NC(=O)c1cccs1)C(S)c1ccccc1 (centres undefined)	43*	i	.	.	-11
CCCc1c(C)[nH]c2ccc(C(=O)O)cc2c1=S	17	+	2	3	56*
CCC1=NN2C(=N)/C(=C\c3cccn3-c3ccc(Cl)cc3)C(=O)N=C2S1	-9	i	0	1	10
O=S1(=O)N=C(Oc2ccccc2)c2ccccc21	4	i	2.9*	5	-13
COc1ccc2nc(Cl)c(C3CC(c4ccco4)=NN3C(=O)CCC(=O)O)cc2c1 (centres undefined)	-2	i	0	-1	92*
O=C(CCN1CCCCO1)N1CCCC(Nc2ccc(F)cc2)C1 (centres undefined)	3	i	.	.	-10
O=C(c1cscn1)N1CCCC(N2CCN(c3ccc(F)cc3)CC2)C1 (centres undefined)	5	i	.	.	-13
NS(=O)(=O)c1ccc(CCNC(=O)CSCC(=O)Nc2ccc(Cl)cc2)cc1	14	.	.	.	.
CCOc1ccc(-n2c(SCc3cc(=O)oc4cc(C)ccc34)nnc2-c2cccnc2)cc1	-44	i	-1	7	-2

Screening data deposited in PubChem by several laboratories.
